# From PubChem BioAssay
# The list is not random: actives were taken first. Their share in the collection is about 6.1%.
# S2 tox = reduces viability in counter-screen for ATXN expression inhibitors; S2 cells (HEK-293 line with an ATXN2-luciferase reporter) viability, CellTiter-Fluor protease fluorescence, 24 h; Potency, µM (titrated, usually from 56.7 µM), actives largely listed as cytotoxic; 400,000 compounds, 0.49% hits; AID 651635; further: nearly all actives have a fitted effect of over 40% in size
# TGFb inhibitor = inhibitors of TGF-b signaling; Potency, µM (titrated, usually from 46.1 µM), for inactives: at the highest dose activity, negative = inhibition, usual class: inhibitors; HepG2 CAGA-GFP TGF-b/SMAD3 reporter, GFP fluorescence, 18 h; TGF-beta stimulated, 500 pg/mL final; 410,000 compounds, 1.2% hits; further: on the % scale 0 is the no-effect control and ±100 the full control effect; nearly all actives have a fitted effect of over 65% in size
#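 Read-out: total well GFP (ex488/em500-530) summed from mean per-cell fluorescence. Cells: HEPG2 CAGA-GFP, 1% FBS DMEM, 18 h at 37 degrees C with 500 pg/mL final TGF-beta. Unstimulated wells served as the full-inhibition control; stimulated DMSO wells = 0%.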
# RORgamma inh = blocks mouse ROR gamma transcriptional activity | P51450 | Drosophila S2 Gal4-RORgamma UAS-luciferase reporter, 20 h | Potency, µM (highest dose often 53.6 µM), for inactives: at the top dose activity change, negative = inhibition, usual class: inhibitors | 310,000 compounds, 5.4% hits; further: on the % scale 0 is the no-effect control and ±100 the full control effect; nearly all actives have a fitted effect of over 60% in size
# Target sequence (P51450 whole entry, looked up, the tested form may be a part): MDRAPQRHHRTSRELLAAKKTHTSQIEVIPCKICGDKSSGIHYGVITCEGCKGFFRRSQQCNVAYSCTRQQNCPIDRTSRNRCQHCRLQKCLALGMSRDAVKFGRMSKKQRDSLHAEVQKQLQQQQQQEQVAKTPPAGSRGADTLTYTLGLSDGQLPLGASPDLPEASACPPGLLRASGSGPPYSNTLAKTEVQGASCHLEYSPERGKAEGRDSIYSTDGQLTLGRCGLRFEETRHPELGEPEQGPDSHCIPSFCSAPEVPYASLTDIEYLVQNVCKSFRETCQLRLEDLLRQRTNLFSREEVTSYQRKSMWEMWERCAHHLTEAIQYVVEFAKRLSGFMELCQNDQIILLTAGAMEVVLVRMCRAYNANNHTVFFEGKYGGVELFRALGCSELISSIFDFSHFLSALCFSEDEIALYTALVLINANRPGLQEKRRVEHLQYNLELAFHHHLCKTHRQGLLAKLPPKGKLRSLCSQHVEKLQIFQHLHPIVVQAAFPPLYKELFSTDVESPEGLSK
#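 Stably transfected Drosophila Schneider cells are the test system, with ROR gamma fused to Gal4 and luciferase under UAS control; luminescence is read after 20 hr of 700 uM copper sulfate induction at ambient temperature.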
# HepG2 viability = kills HepG2 cells in TGF-b inhibitor counter-screen; Potency, µM (highest dose often 46.1 µM), inactives show top-dose activity change, negative = cytotoxicity, usual class: cytotoxic; 410,000 compounds, 0.76% hits; HepG2 CAGA-GFP viability, ATP luminescence, 18 h
#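 HepG2 CAGA-GFP cells (1000/well, DMEM with 1% FBS) received compound, then TGF-beta at 500 pg/mL final, and were incubated 18 hours at 37 degrees C. Viability was read by CellTiter-Glo luminescence. Media-only wells were set as complete cell-killing and DMSO as no toxicity.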
# Gal4-VP16 FLuc = inhibits Gal4-VP16 luciferase reporter, ROR gamma counter-screen. Drosophila S2 Gal4-VP16 UAS-luciferase, luminescence, 20 h. Potency, µM (highest dose often 53.6 µM), inactives show top-dose activity, negative = inhibition, hits mostly inhibitors. 310,000 compounds, 3.5% hits. AID 2546;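 further: Gal4-VP16 expression switched on by copper sulfate through the metallothionein promoter; on the % scale 0 is the no-effect control and ±100 the full control effect; nearly all actives have a fitted effect of over 50% in size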
# ATXN2 expr inh = inhibitors of ATXN2 expression. HEK-293 ATXN2-luciferase reporter, luminescence, 24 h. 360,000 compounds, 0.72% hits. Potency, µM (series often up to 57 µM), for the others: top-dose activity change, negative = inhibition, usual class: inhibitors; further: on the % scale 0 is the no-effect control and ±100 the full control effect; nearly all actives have a fitted effect of over 55% in size
#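 qHTS (up to 57 uM final) was run with 24 h compound exposure of reporter cells at 37 °C. Each well was multiplexed: SteadyGlo luminescence measured ATXN2-luciferase expression after a fluorogenic Gly-Phe-AFC viability readout (25 uM final).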
# * marks the source's active call; other numbers are inactive results; i = inactive; u = inconclusive; x = not tested or not shown; [ ] = another dose, or the depositor's remark. The call rests on the fitted dose curve; in most records, active means well fitted curve in the direction sought with a large enough effect; inconclusive means small, poorly fitted or top-dose-only effect, or another doubt; inactive means no such curve, though single readings can be large; an effect the other way counts as inactive or inconclusive. Potency means the concentration at half of the fitted maximal effect.
SMILES,S2 tox,TGFb inhibitor,RORgamma inh,HepG2 viability,Gal4-VP16 FLuc,ATXN2 expr inh
O=C(Nc1ccc(NC(=S)NC(=O)c2cccs2)cc1)c1ccccc1,u,-7%,7.9µM*,4%,16µM*,-16%
CCCC(O)(c1ccc(Cl)cc1)C(CN1CCOCC1)c1ccccc1 (centres undefined),u,13µM*,-6%,-71%,-19%,-15%
O=C(NC(=S)Nc1ccc(S(=O)(=O)N2CCCCC2)cc1)c1cccs1,i,u,4.5µM*,-13%,u,-16%
CCOCCc1nn2c(=O)cc(COC(=O)c3ccccc3NC(=O)CC(C)C)nc2s1,u,-17%,x,-2%,x,-16%
CCOC(=O)c1ccc(N2C(=O)c3n[nH]c(-c4ccco4)c3C2c2ccc(C(=O)OC)cc2)cc1 (centres undefined),u,u,x,-39%,x,u
CCCCn1c(NCc2ccc(N(C)C)cc2)nc2ccccc21,u,16µM*,18%,-35%,13µM*,u
Cc1ccccc1NC(=O)c1nc(S(C)(=O)=O)ncc1Cl,x,16µM*,6.3µM*,-119%,3.2µM*,x
C=C(C)COc1ccc(-c2[nH]ncc2Oc2ccccc2OCC)c(O)c1,i,u,-7%,-89%,-9%,u
COc1ccccc1/C=C/C=N/n1c(-c2cc(-c3ccccc3)n[nH]2)n[nH]c1=S,i,-19%,u,11%,4%,12%
CCCNC(=O)CCc1c(C)nc2nc(CNC(=O)c3ccccc3)nn2c1C,i,1%,x,-36%,x,5%
CC(C)(C)c1ccc(C(=O)NCCOc2ccccc2F)cc1,i,15%,7.1µM*,-4%,6.3µM*,13µM*
COCCCNC(=O)N1CCN(c2nnc(C)c3c(C)n(-c4ccc(Cl)cc4)nc23)CC1,i,12%,x,1%,x,-10%
CCC(=O)NC1CC(=O)N(c2ccc3c(c2)OCCO3)C1 (centres undefined),x,3%,x,-6%,x,x
COCCCn1c(=O)c2ccccc2n2c(=S)[nH]nc12,i,0%,u,7%,-18%,-5%
O=C(Nc1ccc(F)c(Cl)c1)C1CC(=O)n2c(nc3ccccc32)N1 (centres undefined),i,0%,3.5µM*,-10%,u,-6%
Oc1ccc2ccccc2c1/C=N/Nc1ccccc1,i,-2%,u,-2%,u,28%
CCC(=NCc1ccccc1)c1c(C(F)(F)F)[nH]n(-c2nc3ccccc3s2)c1=O,x,u,8.9µM*,-5%,-17%,x
Cc1ccc(C)c(N2CCN(S(=O)(=O)c3ccc(-c4coc(C)n4)cc3)CC2)c1,i,u,x,-22%,x,-7%
COCC(=O)Nc1nc2ccccc2s1,i,-26%,20%,-2%,7%,28%
CCCOc1ccc(C(=O)Nc2cc3c(cc2N2CCOCC2)n(C)c(=O)n3C)cc1,i,2%,x,8%,x,7%
O=C(Oc1ccnc2cc(Cl)ccc12)N1CCCCCC1,i,u,4%,5%,13µM*,0%
Cc1csc(NC(=O)CSCC(=O)O)c1-c1nc2ccccc2s1,i,u,-42%,-16%,8.9µM*,u
O=C(Nc1ccccc1N1CCN(C(=O)c2ccccc2)CC1)c1ccc([N+](=O)[O-])o1,i,11µM*,5.6µM*,-198%,u,-27%
CC(C)N1CCc2c(sc(NC(=O)c3ccco3)c2C(N)=O)C1,i,0%,-13%,8%,0%,5%
Cc1nc(Nc2nc3ccccc3o2)nc(C)c1C(=O)Nc1ccc(F)cc1,i,7%,-2%,1%,2%,-26%
CCCn1c(SCC(=O)N2N=C3/C(=C/c4ccc(OC)cc4)CCCC3C2c2ccc(OC)cc2)n[nH]c1=O (centres undefined),x,13µM*,10%[10 µM],-65%,-13%,u
CCc1ccc(/C=N/n2c(C3CCCCC3)n[nH]c2=S)cc1,u,u,3.5µM*,-94%,8.9µM*,x
Cn1c(-c2ccncc2)nc2cc(C(=O)N3CCCC3c3nccs3)cc(NC(=O)C3CCC3)c21 (centres undefined),i,x,x,x,x,x
